Among all 96,000 compounds or so, about 20,000 (21%) were called active. A selection follows. Unmarked numbers belong to inactive results.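 How the source made its calls: active means CYP2C19 inhibition above a set limit at 5 µM in the primary screen (cut at about 50% in these data); inactive means the rest.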
The compounds below were run against Cytochrome P450 2C19 (Homo sapiens) (UniProt P33261) (assay: blockers of cytochrome P450 2C19 activity – biochemical, luminescence, ADME assay, primary screen (AID 778;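 further: plate controls were negative control wells for no effect and 2.5 mM tranylcypromine positive control for full effect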)). Conditions: CYP2C19 Supersomes, luciferin-H EGE luminescence, 30 min; at 5 µM; stronger effect = higher value.
Cytochrome P450 2C19 (Homo sapiens), sequence (P33261 whole entry, looked up): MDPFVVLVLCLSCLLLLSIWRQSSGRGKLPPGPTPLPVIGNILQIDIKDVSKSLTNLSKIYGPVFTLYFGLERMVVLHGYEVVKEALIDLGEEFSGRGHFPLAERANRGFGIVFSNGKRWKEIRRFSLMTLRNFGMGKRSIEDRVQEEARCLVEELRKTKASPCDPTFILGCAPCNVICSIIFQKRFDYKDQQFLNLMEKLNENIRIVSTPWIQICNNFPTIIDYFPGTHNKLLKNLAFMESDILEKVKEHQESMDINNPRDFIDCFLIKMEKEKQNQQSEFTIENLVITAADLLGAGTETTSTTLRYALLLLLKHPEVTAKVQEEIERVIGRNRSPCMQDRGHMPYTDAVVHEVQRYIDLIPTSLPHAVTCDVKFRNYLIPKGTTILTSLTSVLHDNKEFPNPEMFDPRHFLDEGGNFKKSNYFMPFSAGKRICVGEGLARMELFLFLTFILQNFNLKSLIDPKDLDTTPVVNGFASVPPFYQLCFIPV

Row | SMILES | inhibition
1 | CC(=O)Oc1cc2c(C(=O)NCCN3CCOCC3)c(C)oc2c2ccccc12 | 34.2%
2 | CCOC(=O)CSc1ncc(-c2cccc(Cl)c2)cn1 | 11.1%
3 | CCOC(=O)c1c(C)[nH]c(C)c1C(=O)CSc1nc(N)cc(N)n1 | 17.6%
4 | COC(=O)C(CC(=O)Nc1cc(C)ccc1C)Nc1ccccc1OC (stereo unspecified) | 15.3%
5 | CCS(=O)(=O)Nc1cc(C(=O)OC)ccc1C(=O)OC | 49.8%
6 | Cc1nnc(SCC(=O)N2CCc3ccccc3C2)s1 | 42.5%
7 | CCOC(=O)c1cnn(Cc2ccccc2Cl)c1N | 30.5%
8 | CC1Cc2ccccc2N1C(=O)CSc1nc2ccccc2o1 (stereo unspecified) | 76.8% (active)
9 | CC(C)CC(=O)N/C(N)=N/c1nc2ccccc2s1 | 36.7%
10 | CCc1nnc(NS(=O)(=O)c2ccc(NS(=O)(=O)c3ccccc3)cc2)s1 | -6.3%
11 | O=c1[nH]c(-c2cccs2)nc2ccccc12 | 1.4%
12 | O=C(Cn1c(-c2ccc(Cl)cc2)noc1=O)N1CCN(c2ccccc2F)CC1 | 12.6%
13 | Cc1ccnc(N2CCCC(C(=O)Nc3cc(F)ccc3C)C2)n1 (stereo unspecified) | 99.2% (active)
14 | CN1CCN(S(=O)(=O)c2ccc(N3CCN(S(=O)(=O)c4cccs4)CC3)nc2)CC1 | -25.5%
15 | O=C(O)CCC(=O)N(Cc1ccco1)c1nc(-c2ccccc2)cs1 | 2.5%
16 | Cc1cccc(NC(=O)CSc2nnc(-c3ccco3)o2)c1 | -7.9%
17 | CCN(CC)S(=O)(=O)N1CCC(C(=O)NC(C)CCc2ccccc2)CC1 (stereo unspecified) | -8.4%
18 | COc1ccc(C2=NOC3(CC(=O)N(c4ccc(Cl)cc4)C3=O)C2)c(OC)c1 (stereo unspecified) | -4.2%
19 | Cc1cc2c(c(=O)n1Cc1ccco1)C(c1ccccc1)C(C#N)=C(N)O2 (stereo unspecified) | 21.9%
20 | COc1ccccc1-c1c(C)nn2c(C)c(C(C)=O)cnc12 | 55% (active)
21 | Cc1ccc(Cn2nnc3c(=O)n(CC(=O)N4CCCCC4)cnc32)cc1 | 34%

Row | SMILES | inhibition
22 | CCc1ccc(Nc2ncc3c(n2)CC(c2ccco2)CC3=O)cc1 (stereo unspecified) | 1%
23 | N#CCCN1CCN(S(=O)(=O)c2ccc(S(=O)(=O)N3CCCC3)cc2)CC1 | -7.1%
24 | CCc1ccc(N2CC(C(=O)NC3=NCCS3)CC2=O)cc1 (stereo unspecified) | -1.1%
25 | COC(=O)CN(C(=S)Nc1ccc(Cl)cc1)C1CC(=O)N(c2ccc(OC)cc2)C1=O (stereo unspecified) | 69.3% (active)
26 | Cc1nn(-c2cc(Cl)ccc2N)c(=O)c2ccccc12 | 8.7%
27 | Cc1ccc(NC(=O)N2CCC(c3nc4c(nnn4Cc4c(F)cccc4Cl)c(=O)[nH]3)CC2)cc1 | 95.1% (active)
28 | COc1ccc(OC)c(NC(=O)Cn2c(=O)oc3ccccc32)c1 | 42.2%
29 | Cc1noc(/C=C/c2ccco2)c1S(=O)(=O)N1CCC(C(=O)N2CCc3ccccc32)CC1 | 24.1%
30 | c1csc(-c2cn3c(n2)SCC3)c1 | -13.7%
31 | CCCCN1C(=O)/C(=C2/C=CC=CN2C)SC1=S | 30.2%
32 | O=C(NCCCN1CCOCC1)c1cnn2c(-c3ccccc3)cc(-c3ccccc3)nc12 | -3.7%
33 | NC(=O)N1CCCC1C(=O)Nc1ccc(Cl)c(Cl)c1 (stereo unspecified) | 54.3% (active)
34 | C=CCn1c(SCc2cc(C(=O)OC)c(C)o2)nnc1-c1ccncc1 | 92.1% (active)
35 | Cn1c(=NC(=O)c2cnccn2)sc2ccccc21 | -2.4%
36 | O=C(Nc1ccc(Sc2ccc(Br)cc2)cc1)c1ccco1 | 6.9%
37 | Cc1ccc(-c2noc(CSc3nnc(-c4cccs4)n3C)n2)cc1 | 23%
38 | CC(C)(C)c1ccc(OC2=CS(=O)(=O)c3ccccc32)cc1 | 65.2% (active)
39 | COc1ccc(Nc2nc(-c3ccccc3)cs2)cc1 | 35.2%
40 | COc1cccc(N2CCN(C(=O)Nc3ccc4c(c3)NC(=O)CO4)CC2)c1 | -6.5%
41 | C=CCn1c(SCc2csc(C)n2)nc2scc(-c3ccc(C)o3)c2c1=O | 16.7%
42 | Cc1ccc(CNC(=O)COc2ccc(S(=O)(=O)NC(C)C)cc2)cc1 | 38.8%

Row | SMILES | inhibition
43 | Cc1ccc(-n2ncc3c2ncn2nc(-c4ccco4)nc32)c(C)c1 | 4.8%
44 | CCOC(=O)NC(C(F)(F)F)(C(F)(F)F)P(=O)(c1ccccc1)c1ccccc1 | -3.8%
45 | Cc1cccc(N2CCN(C(=O)C3CCN(S(=O)(=O)c4cnc[nH]4)CC3)CC2)c1C | 7.9%
46 | O=C(Nc1ccc(Cl)cc1)OCc1cc(-c2ccccc2)on1 | 76.4% (active)
47 | COC(=O)c1ccc(NC(=O)CN(c2ccc(C)cc2)S(=O)(=O)c2c(C)n[nH]c2C)cc1 | 35%
48 | CCCC1CC(C)(C(=O)Cn2[nH]c(=O)ccc2=O)OC1=O (stereo unspecified) | 0.3%
49 | O=C(CCc1ccccc1)NCc1cccnc1 | 18.2%
50 | CC(=O)c1ccc(OCCN2CCOCC2)cc1 | 2.4%
51 | CCc1ccc(CNC(=O)C2CC(=O)N(CCc3ccc(C)cc3)C2)cc1 (stereo unspecified) | 54.2% (active)
52 | CC(=O)Nc1cccc(NC(=O)c2c(-c3ccccc3)noc2C)c1 | 67.3% (active)
53 | CC(C)Cc1cc(C(=O)Nc2cc(Br)ccc2O)no1 | -2.9%
54 | C/C(=N\c1nc2ccccc2n1C)c1cc(Cl)ccc1O | -5.8%
55 | c1ccc(-c2[nH]ncc2-c2nc3ccccc3[nH]2)cc1 | 31.2%
56 | O=C(CC1Oc2ccccc2NC1=O)NCCCN1CCN(Cc2ccccc2)CC1 (stereo unspecified) | -1.2%
57 | C[N+](C)(C)CCNC(=O)c1c(O)c2c([nH]c1=O)CCCC2 | 7.7%
58 | N=c1oc2ccccc2cc1C(=O)N/N=C/c1ccccc1 | 31.7%
59 | COCCNS(=O)(=O)c1cc(Br)ccc1OC | 66.9% (active)
60 | CSc1nc(N)c(C#N)c(-c2ccccc2Cl)c1C#N | -13.6%
61 | Cc1c(C(=O)N2CCOCC2)[nH]c2ccc(OCc3ccccc3)cc12 | 43.3%

From PubChem BioAssay AID778 (Sanford-Burnham Center for Chemical Genomics, 2007)
